Laboratory results published in PubChem BioAssay (NCI).
About 83,000 compounds went through this panel and 20% of them were active in at least one assay; those are over-represented in the sample as a whole.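 Negative percent growth values reflect cell death: -40 means 40% of the cells present at the start died, and -100 means all died.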 A number with no mark means an inactive call. Calls of active or inactive are those of the source. Rule for the calls: active = growth percent below 10; inactive = the rest.

Test system: MDA-MB-468 breast
Experiment: NCI-60 one-dose screen, 48 h (100 = growth as untreated, 0 = no growth, -100 = all killed)
Conditions: 10 µM unless noted

SMILES	growth
O=C1Nc2ccc(F)cc2/C1=C/c1nc(-c2ccc(F)cc2)n2ccccc12	113%
Nc1nc(=O)n([C@H]2CC=C(CO)O2)cc1F	106%
CC(C)C(C)(C)C(=O)C(C)(C)C(C)(C)C	90.1%
Cc1c2c[n+](C(C)C)ccc2c(C)c2c1[nH]c1ccccc12	-37% (active)
COC(=O)C1CN(S(=O)(=O)/N=C2\NC(=O)NC2=C(Cl)Cl)C1	72.5%
COC(=O)[C@]1(C)CC[C@]2(C)CC[C@]3(C)C(=CC(=O)[C@@H]4[C@@]5(C)CCC(=O)NC(C)(C)[C@@H]5CC[C@]43C)[C@@H]2C1	-49.5% [100 µM] (active)
c1ccc(-c2n[nH]c(-c3ccccn3)n2)nc1	100%
C1CCC(N2CN3c4nonc4N4CN(C5CCCCC5)CN5c6nonc6N(C2)C3C45)CC1 (stereo not given)	99.5%
COc1ccc(C(=O)c2cc(C)c(OC)c(C)c2)c(OC)c1OC(=O)C(Cl)Cl	11.4%
Cn1c(=O)c2c(ncn2CC(=O)Nc2ccc(S(N)(=O)=O)cc2)n(C)c1=O	102%
COc1ccc(-c2nnc(SCC(=O)NC3=NN=C(c4ccccc4)CS3)o2)cc1	105%
COc1ccc(-c2cc(-c3ccccc3)nc(SCCCC(=O)NO)n2)cc1OC	-2.2% (active)
C[C@H]1c2cccc(O)c2C(O)=C2C(=O)[C@]3(O)C(O)=C(C(N)=O)C(=O)[C@@H](N(C)C)[C@@H]3[C@@H](O)[C@@H]21	41.8%
COc1ccc(-n2c(C(O)c3ccccc3)nn(CN3CCOCC3)c2=S)cc1 (stereo not given)	97.5%
COc1ccc(C2C3=C(COC3=O)N(CCO)c3cc(OC)c(OC)cc32)cc1 (stereo not given)	110%
CCCCCCC/C(=N\N=C(N)N)c1ccc(O)cc1	-79.7% (active)
CCOC(=O)C(C(C)=O)c1nc2sc3cc(Cl)c(Cl)cc3n2c(=O)c1C#N (stereo not given)	89.5%
Cc1c(O)ccc(SC#N)c1C	112%
CC(=O)CC(=O)SC1=NCCS1	124%
CO[C@H]1C[C@@H]2CC[C@@H](C)[C@@](O)(O2)C(=O)C(=O)N2CCCC[C@H]2C(=O)O[C@H]([C@H](C)C[C@@H]2CC[C@@H](OP(C)(C)=O)[C@H](OC)C2)CC(=O)[C@H](C)/C=C(\C)[C@@H](O)[C@@H](OC)C(=O)[C@H](C)C[C@H](C)\C=C/C=C/C=C/1C	39.9%

SMILES	growth
O=[N+]([O-])c1ccc(N/N=C\c2ccccc2[N+](=O)[O-])nc1	114%
O=C(C(=O)c1ccc2c(c1)OCO2)c1ccc2c(c1)OCO2	96.9%
COC(=O)C(C(=O)OC)C(Br)C(Br)C(Br)c1ccccc1 (stereo not given)	36.7%
Cc1ccc(N=CNN=C(N)N)cc1	100%
CC(=O)Nc1cccc(Nc2nc(N[C@H](C)c3ccccc3)c3ccccc3n2)c1	6.66% (active)
N#Cc1c(-c2ccc(Cl)cc2)nc(NN2C(=O)c3ccccc3C2=O)nc1N1CCOCC1	99.4%
CC/C=C\C[C@H](O)C/C=C1/C(=O)C=C[C@@H]1C/C=C\CCCC(=O)OC	3% (active)
CCOC(=O)c1c(C)nc2c(c1N)CC(=O)N2Cc1cc(F)cc(Cl)c1	84.9%
NS(=O)(=O)c1cccc(Nc2nc(SCC(=O)c3ccc(Br)cc3)nc3ccccc23)c1	61.3%
N#Cc1ccc(C2C3=C(CCCC3=O)OC3=C2C(=O)c2ccccc2C3=O)cc1 (stereo not given)	-16.1% (active)
Clc1ccc(-c2csc(Nc3cccc(Nc4csc(-c5ccc(Cl)cc5)n4)c3)n2)cc1	77%
O=c1[nH]c(=O)n(C2C[C@@H](O)[C@@H](CO)O2)cc1F (stereo not given in full)	-3.59% (active)
NC(N)=N/N=C(\c1ccccc1)C(O)c1ccccc1 (stereo not given)	99.8%
COc1cc(/C=C2\C(=O)Nc3cc(Cl)ccc32)ccc1OCc1ccc(F)cc1	93%
Clc1ccc(-c2nc(-c3c[nH]c4ncccc34)cs2)cc1	80.2% [100 µM]
O=C(O)c1cn(C2CC2)c2cc(N3CCN(Cc4cc(Cl)ccc4O)CC3)c(F)cc2c1=O	81.9%
NCCN1CCN(c2nccc(-c3ccc4ccccc4c3)n2)CC1	56.2%
O=C(NOCCO)c1ccc2cncn2c1Nc1ccc(I)cc1F	107%
CCCCCCCCCCCCCCCC[N+]1(CC)CCCC1	-35.7% (active)
O=C(/C=C/c1ccccc1)c1ccccc1	74.8%
